# Experimental data reported in PubChem BioAssay (NCI).
# Compounds without any hit were thinned out: in the full panel of roughly 83,000, 20% have a hit.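 The test compound was applied at a single concentration to cells in 96-well plates for 48 hours, and percent growth was recorded.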 Active and inactive are the calls of the source. How the source made its calls: active means growth percent below 10; inactive means the rest.
# Tested on: HL-60(TB) leukemia
# Test: NCI-60 one-dose screen, 48 h (100 = growth as untreated, 0 = no growth, -100 = all killed)
# Conditions: 10 µM unless noted
row,SMILES,growth
1,CN(C)c1ncc(C#Cc2c(F)cccc2F)c2ccccc12,59.9% (inactive)
2,COc1nc(N)nc(-n2c(-c3ccc(C)cc3)nc3ccccc32)c1NCc1ccc(C)cc1,101% (inactive)
3,Cn1ccnc1C(=O)/C=C/c1ccc(C(=O)Nc2nc3ccccc3[nH]2)cc1,26.7% (inactive)
4,COc1ccc(Nc2nccc(Nc3ccc4[nH]ncc4c3)n2)cc1,59.6% (inactive)
5,O=C1/C(=C/c2ccc(F)cc2)CN(Cc2cn(CCNc3ccnc4cc(Cl)ccc34)nn2)C/C1=C\c1ccc(F)cc1,-27.6% (active)
6,COc1cc(/C=C/c2cc(/C=C/c3ccc(O)c(OC)c3)n(C(=O)Nc3ccc(F)c(Cl)c3)n2)ccc1O,-28.9% (active)
7,COc1cccc(OCC(O)CN2CCN(c3ccccc3)CC2)c1 (stereo not given),78.7% (inactive)
8,COc1cc2c(Oc3ccc4[nH]c(C)cc4c3F)ncnc2cc1OCCCN1CCCC1,102% (inactive)
9,CCCCCCCCCCCCCCCCCC1=NC(C)(C)CN1C(C)(C)CO,-66.9% (active)
10,CC1C(=NC(=O)c2cnccn2)C(C)C(c2ccc(Cl)cc2)NC1c1ccncc1 (stereo not given),108% (inactive)
11,C1=Cc2ccccc2N(c2nnc(-c3ccccc3)o2)c2ccccc21,86.8% (inactive)
12,NC1CCN(c2nc(Nc3cccc(C(F)(F)F)c3)c3c(=O)[nH]ccc3n2)CC1,-61.2% (active)
13,Cc1nc(C)c(-c2nn3c(-c4cccc(F)c4)nnc3s2)s1,107% (inactive)
14,C/C(=N\Nc1cccc(Cl)n1)c1ccccn1,-9.92% (active)
15,COc1ccc(N)c(-c2cc3c(c4c2[nH]c2ccc(OC)cc24)CCCC3)c1,78.8% (inactive)
16,COc1cc(/C=C/C(=O)c2cccs2)ccc1OCc1ccc(Cl)nc1,72.6% (inactive)
17,c1ccc(C(CC2=NCCCN2)c2ccccc2)cc1,71% (inactive)
18,CCOC(=O)c1cn2ncnc(Oc3ccc(NC(=O)NCCN(CC)CC)c(Cl)c3)c2c1C,100% (inactive)
19,COc1cc(Cc2cc(-c3ccccc3)nn(Cc3ccccc3)c2=O)cc(OC)c1OC,19.3% (inactive)
20,S=c1[nH]ccn1-c1ccccc1Cl,90% (inactive)

row,SMILES,growth
1,COc1cccc(NC(=O)NCCNc2nccc(-c3c(-c4ccc(F)cc4)nc4sccn34)n2)c1,92.7% (inactive)
2,COc1cc(C2CC(=O)Nc3c2c(C)nn3-c2nc3ccccc3[nH]2)c(OC)c(OC)c1OC (stereo not given),21.5% (inactive)
3,c1cc2c(cc1-c1cnc3nonc3n1)OCO2,0.978% (active)
4,O=C1C=CC(=Nc2cc(Br)c(O)c(Br)c2)C=C1,29.9% (inactive)
5,COc1ccc(-c2nn(-c3cccc(Cl)c3)cc2-c2cc(-c3ccccc3)[nH]c(=O)c2C#N)cc1,111% (inactive)
6,COc1ccc(/C=C/C(=O)c2c(C)nc3ccccc3c2/C=C/c2ccccc2)cc1O,49.1% (inactive)
7,CN(CCCN(C)CCC1CCCCC1)CCC1CCCCC1,116% (inactive)
8,CCCc1cc(NC)nc(S(=O)(=O)CC)n1,127% (inactive)
9,CC(=Nc1ccccc1)C1=C(O)C(Cc2ccccc2)NC1=O (stereo not given),-52.3% (active)
10,CCCCCCCC/C=C\CCCCCCCCOc1cccc(CC(=O)NCC[N+]2(C)CCCCC2)c1,28% (inactive)
11,C=CCN1C(=O)/C(=c2\sc3n(c2=O)NC2C(N=3)N(CC)C(=O)N2CC)c2ccccc21 (stereo not given),-12.6% (active)
12,O=C(CN1C(=O)NC(c2ccccc2)(c2ccccc2)C1=O)c1ccc(N2CCCC2)cc1,85.5% (inactive)
13,CC[C@H]1OC(=O)[C@H](C)[C@@H](O[C@H]2C[C@@](C)(OC)[C@@H](O)[C@H](C)O2)[C@H](C)[C@@H](O[C@@H]2O[C@H](C)C[C@H](N(C)C)[C@H]2O)[C@](C)(O)C[C@H](C)CN(C)[C@H](C)[C@@H](O)[C@]1(C)O,89.9% (inactive)
14,COc1cnc2c(c1)C(=O)c1c-2n(CCCn2ccnc2)c(=O)c2cc(F)ccc12,-44.5% (active)
15,O=C(O)c1ccc2c(c1)C(=O)c1ccccc1C2=O,102% (inactive)
16,Nc1c(C(=O)NC2CCCCC2)sc2nc3c(cc12)C(=O)CCC3,95.2% (inactive)
17,Oc1ccccc1N=Cc1c(O)ccc2ccccc12,8.97% (active)
18,CCCCCCCCN(CCCCCCCC)CC(O)c1ccc(Cl)c(C)c1Cl (stereo not given),106% (inactive)
19,COC(=O)/C=C1/SC(=Nc2cccc(Cl)c2)N(CCc2c[nH]c3ccc(O)cc23)C1=O,-11.4% (active)
20,O=C(Nc1ccc(I)cc1F)c1cc(F)ccc1O,-30.7% (active)
